The values below come from PMC4552634, “A New Set of Chemical Starting Points with Plasmodium falciparum Transmission-Blocking Potential for Antimalarial Drug Discovery” (PLoS ONE, 2015).

Among all 13,000 compounds or so, about 3,200 (25%) showed an effect of 50% or more. Some of the results follow.

In the assay the test system is P. falciparum stage V gametocytes. Further details: BacTiter-Glo ATP luminescence viability of purified stage V gametocytes in 384-well plates, per cent inhibition versus DMSO. Particulars: 48 h, 5 µM; inhibitor.
As to `CCCC(=O)Nc1ccc(OCCCN(Cc2ccccc2C(F)(F)F)c2ccc(C#N)c(C(F)(F)F)c2)cc1` [TCMDC-135466], the % Inhibition (in general, the drop in the measured response relative to a control, in per cent) was 20.73%.
Under `Fc1ccc2nc(-c3ccc(-c4ccc(CNCCc5ccncc5)cc4)s3)[nH]c2c1` [TCMDC-132848] stands -14.58%; under `CCN(CC)CCCN(CCCN(CC)CC)c1cc(C)nc(Nc2ccc(Br)cc2)n1` [TCMDC-138007], 66.18%.
Under `CCCC(CNCc1ccc(Cl)c(C(F)(F)F)c1)CNc1nc2ccncc2[nH]1` (stereo not drawn) [TCMDC-141057] stands 56.14%; under `COc1ccc(Cl)cc1NC(=O)Nc1ccnc2ccccc12` [TCMDC-139457], 13.69%.
On to `Cc1ccccc1NC(=O)NC1CCN(CCCCCNC(=O)/C=C/c2ccc(Cl)c(Cl)c2)CC1` [TCMDC-135701], for which the “% Inhibition” value was -65.25%.
Under `O=C(Nc1ccc(OC2CCN(Cc3ccc(F)cc3)CC2)cc1)c1cccs1` [TCMDC-133741] stands 27.9%; under `Fc1ccc2nc(-c3ccc(-c4ccc(CNCC5CCCO5)cc4)s3)[nH]c2c1` (stereo not drawn) [TCMDC-133100], -65.64%.
Under `Cc1ccccc1C1CCN(C2CCC(NC(=O)c3csc(-c4cccc(Cl)c4)n3)CC2)CC1` (stereo not drawn) [TCMDC-134104] stands -68.67%.
Under `OC1(Cc2ccccc2)CCN(Cc2cccc(-c3c[nH]c4nc(NC5CCCC5)ncc34)c2)CC1` [TCMDC-133773] stands -59.82%.
On to `COc1cccc(CN2CCC(C(=O)Nc3ccc(-c4nc5ccccc5[nH]4)cc3)CC2)c1` [TCMDC-124615], for which the “% Inhibition” value amounted to -54.81%.
In the case of `Oc1ccc2[nH]cc(C3CCN(CCC(c4ccccc4)c4ccccc4)CC3)c2c1` [TCMDC-139017], the “% Inhibition” value is -54.72%.
As for `CC[C@H]1CN2CC[C@@H]1C[C@H]2[C@H](O)c1cc(N2CCC(O)(c3ccccc3)CC2)nc2ccc(OC)cc12` [TCMDC-141438], the “% Inhibition” value is 44.1%.
Under `Cc1cccc2[nH]c(-c3cccc(-c4ccc(NC(=O)C5CC(=O)Nc6ccccc65)cc4)c3)nc12` (stereo not drawn) [TCMDC-137098] stands -77.35%; under `CCCCNCc1ccc(-c2nc(CN(CCCn3ccnc3)C(=O)Nc3ccc(CC)cc3)cs2)cc1` [TCMDC-141639], 61.14%.
Under `Cc1c(Cl)cccc1S(=O)(=O)Nc1cccc(CCN2CCC(N3CCCCC3)CC2)c1` [TCMDC-134064] stands 56.09%; under `O=C(NCc1cccc2ccccc12)C1CCCN(C(=O)c2ccc(O)c(-c3ccc(Cl)c(Cl)c3)c2)C1` (stereo not drawn) [TCMDC-140894], 15.24%; under `CCc1cc2c3c(N)nc(N)nc3ccc2n1C(C)(C)C` [TCMDC-137306], 29.54%.
Under `Oc1ccccc1CNCC(O)c1cccc(C(F)(F)F)c1` (stereo not drawn) [TCMDC-140303] stands 18.18%; under `COc1cc([N+](=O)[O-])ccc1NC(=O)c1cc(Cl)ccc1O` [TCMDC-124051], 28.26%; under `Cn1cnc(-c2ccc3c(c2)CCN(CCC2CCC(NC(=O)/C=C/c4ccc(F)cc4)CC2)CC3)c1` (stereo not drawn) [TCMDC-140338], 59.86%.
`CCc1cn2c3c(cc(C(=O)N[C@@H](Cc4cccc(Cl)c4)[C@H](O)CNC4CC4)cc13)N(C)S(=O)(=O)CC2` [TCMDC-135648]: the “% Inhibition” value was determined as 29.4%.
Under `Cc1noc(C)c1-c1cccc(CNCc2cccc(-c3csc(-c4nc5ccccc5[nH]4)c3)c2)c1` [TCMDC-133047] stands -19.47%.
Under `O=C(NC1CCN(c2ccc(F)cc2[N+](=O)[O-])CC1)c1cccs1` [TCMDC-133786] stands 14.81%.
Under `CN(C)c1ccc2nc(N)nc(N)c2c1Cl` [TCMDC-137862] stands -17.95%; under `CS(=O)(=O)CCNCc1nc(-c2ccc3ncnc(Nc4ccc(OCc5ccccc5)c(Cl)c4)c3c2)cs1` [TCMDC-138497], -10.86%; under `N#Cc1ccc2c(c1)CCN(CCC1CCC(NC(=O)Nc3ccncc3)CC1)C2` (stereo not drawn) [TCMDC-139300], -15.77%.
`O=C(O)C(F)(F)F.c1ccc(-n2ncc(CNCc3ccc(-c4cccc(-c5nc6ccccc6[nH]5)c4)cc3)n2)cc1` [TCMDC-132564]: the “% Inhibition” value was -40.42%.
Under `CCCNC(=O)c1ccnc(-c2ccc(CNC3Cc4ccccc4C3)cc2)c1` [TCMDC-134255] stands 1.364%.
Consider `CO/C(=C\C=C\c1cc2cc(Cl)c(Cl)cc2[nH]1)C(=O)NCCN1CCCCC1` [TCMDC-139019], for which the “% Inhibition” value is reported as 39.34%.
Under `O=C(CCc1cnc[nH]1)Nc1cccc(-c2ccc(-c3nc4ccc(F)cc4[nH]3)cc2)c1` [TCMDC-132154] stands 23.15%; under `O=C(c1ccc([N+](=O)[O-])o1)N1CCC(c2cn(Cc3cccc(F)c3)c3ccccc23)CC1` [TCMDC-124804], 44.33%; under `Cc1cc(NCCC(=O)Nc2ccccc2)nc(NCC2CCCCC2)n1` [TCMDC-134926], -30.27%.
Under `O=c1cc(NCCCNCc2cc(Cl)cc(Cl)c2OCc2ccc(Cl)cc2)[nH]c2ccccc12` [TCMDC-139604] stands -52.63%; under `COc1cc(NC(=O)c2nn(CCCN3CCC(N4CCCC4)CC3)cc2-c2ccc(Cl)c(Cl)c2)cc(OC)c1OC` [TCMDC-141725], 29.9%; under `CC[C@H]1CN2CC[C@H]1C[C@H]2[C@H](O)c1cc(/C=C/c2ccc(F)cc2)nc2ccc(OC)cc12` [TCMDC-141367], 91.47%.
Under `Fc1ccccc1CNc1ncc(-c2ccsc2)c(-c2nccs2)n1` [TCMDC-125366] stands 77.55%; under `CC(C)CN1C(=O)c2ccc(C(=O)Nc3nccs3)cc2C1=O` [TCMDC-125773], -2.752%.
Regarding `Cc1c(CCC#N)c(NCc2ccccc2)n2c(nc3ccccc32)c1C#N` [TCMDC-123759], the “% Inhibition” value turned out to be 74.35%.
For `Cc1cccc2[nH]c(-c3cccc(-c4cccc(CN5CCC(CO)CC5)c4)c3)nc12` [TCMDC-133131], the “% Inhibition” value is given as -22.3%.
Under `CC(Cc1ccc(Oc2ccc(Cl)cc2)cc1)NCC(O)c1cccc(Cl)c1` (stereo not drawn) [TCMDC-131511] stands 4.056%; under `CN1CCN(CCCN(Cc2ccc(-c3cccc(CNC4CCCC4)c3)cc2)C(=O)Nc2ccccc2)CC1` [TCMDC-140605], 107.6%.
Take `COc1cc(C(=O)NC2CC(C)(C)N(C)C(C)(C)C2)ccc1-c1nc2cc(Cl)c(Cl)cc2[nH]1` [TCMDC-139618]: the “% Inhibition” value worked out at 89.66%.
Under `COc1ccc2nccc(N3CCC(CCNCc4ccc5c(n4)NC(=O)CO5)CC3)c2c1.Cl` [TCMDC-141904] stands -28.1%; under `COc1ccc(/C=C/C(=O)N2CCc3cc4nccc(N5CCN6CCC[C@H]6C5)c4cc32)cc1` [TCMDC-140046], -29.41%.
Under `c1ccc(Oc2ccc(Nc3ccnc4cc(-c5ccc(CNCCN6CCOCC6)o5)ccc34)cc2)nc1` [TCMDC-138423] stands -53.28%.
Under `CC(C)Cn1c(Sc2ccc(C#N)c([N+](=O)[O-])c2)nnc1-c1cccs1` [TCMDC-135575] stands 26.53%.
As to `CN(CCc1ccccn1)c1cccc2c1nc(-c1cccnc1)n2CCNCc1ccccc1` [TCMDC-133439], the “% Inhibition” value is reported as -10.58%.
Under `COc1ccc(CNc2nccc3ccc(-c4ccc5nccn5c4)cc23)cc1` [TCMDC-133417] stands -35.58%; under `COc1ccc2c(=O)c3ccc(OC)cc3[nH]c2c1` [TCMDC-132054], 37.12%.
As for `COc1cc2c(c(Cl)c1OC)CCN(C(=O)C(F)(F)F)CC2c1ccccc1` (stereo not drawn) [TCMDC-132071], the “% Inhibition” value stood at 93.25%.
Under `Cc1cc2ncc(C(N)=O)c(Nc3ccc(N4CCOCC4)cc3)c2cc1S(C)(=O)=O.Cl` [TCMDC-135825] stands -8.581%; under `CCOc1ccc(C(C)NC(=O)C2COc3ccccc3O2)cc1OCC` (stereo not drawn) [TCMDC-125018], 78.92%.
For `FC(F)(F)c1cccc(CCNc2nccc(NCc3ccc(Cl)cc3Cl)n2)c1` [TCMDC-135111], the “% Inhibition” value was 42.21%.
